# Source: PubChem BioAssay (Tox21)
# Several values for one entry are separate records, joined by “and”; a condition that tells them apart may be missing. Equal entries are not always repeated. Records with an inconclusive call do not appear. Entries that show only a call come without a potency. Some structures have more than one record in an assay (separate samples or runs), and their calls can disagree. Activity calls are given as the source filed them. Unless noted, calls come from the whole dose curve.
# Legend:
# [1] = Nuclear factor erythroid 2-related factor 2/antioxidant responsive element (Nrf2/ARE) small molecule agonists: qHTS cell viability counter screen in human keratinocytes (AID 1919968; active = well fitted curve in the direction sought with a large enough effect in the repeat runs; an effect the other way counts as inactive or inconclusive; note: nearly all actives have a fitted effect of over 55% in size; note: potency is the fitted concentration of half-maximal effect)
# Outline: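 KeratinoSens cells (HaCaT keratinocytes stably carrying an ARE-luciferase reporter) were seeded at 1,500 cells/well and rested 5 h at 37 C/5% CO2. They were then exposed to compounds in DMSO for 23 h. Viability was read by CellTiter-Fluor fluorescence after 1 h.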
# [2] = molecular target: Gonadotropin-releasing hormone receptor (Homo sapiens) (UniProt P30968); assay: Human gonadotropin-releasing hormone receptor (GnRHR) small molecule agonists, calcium flux assay in GnRHR-HEK293 cells (AID 1920063); note: nearly all actives have a fitted effect of over 35% in size
# Sequence of Gonadotropin-releasing hormone receptor (Homo sapiens) (P30968 whole entry, looked up): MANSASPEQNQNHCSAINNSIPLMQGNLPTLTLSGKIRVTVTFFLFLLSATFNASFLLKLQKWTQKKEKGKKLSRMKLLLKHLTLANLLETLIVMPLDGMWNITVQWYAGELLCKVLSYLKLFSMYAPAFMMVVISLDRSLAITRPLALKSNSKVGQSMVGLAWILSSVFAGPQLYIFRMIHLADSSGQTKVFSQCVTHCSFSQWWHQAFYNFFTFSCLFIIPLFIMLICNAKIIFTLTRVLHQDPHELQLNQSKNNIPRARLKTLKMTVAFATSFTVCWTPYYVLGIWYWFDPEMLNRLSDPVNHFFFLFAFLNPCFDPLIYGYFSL
# Outline: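 HEK293 cells stably expressing human GnRHR were plated 18 h at 37 °C, loaded with calcium dye 1 h at 37 °C, then given compound in agonist mode; fluorescence (Ex/Em 480/540) read kinetically for 3 min at 1 s intervals.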
# [3] = molecular target: KiSS-1 receptor (Homo sapiens) (UniProt Q969F8); assay: Human kisspeptin (KISS1R) small molecule agonists, calcium flux assay in KISS1R-HEK293 cells (AID 1920064; active = well fitted curve in the direction sought with a large enough effect in the repeat runs; an effect the other way counts as inactive or inconclusive)
# Sequence of KiSS-1 receptor (Homo sapiens) (Q969F8 whole entry, looked up): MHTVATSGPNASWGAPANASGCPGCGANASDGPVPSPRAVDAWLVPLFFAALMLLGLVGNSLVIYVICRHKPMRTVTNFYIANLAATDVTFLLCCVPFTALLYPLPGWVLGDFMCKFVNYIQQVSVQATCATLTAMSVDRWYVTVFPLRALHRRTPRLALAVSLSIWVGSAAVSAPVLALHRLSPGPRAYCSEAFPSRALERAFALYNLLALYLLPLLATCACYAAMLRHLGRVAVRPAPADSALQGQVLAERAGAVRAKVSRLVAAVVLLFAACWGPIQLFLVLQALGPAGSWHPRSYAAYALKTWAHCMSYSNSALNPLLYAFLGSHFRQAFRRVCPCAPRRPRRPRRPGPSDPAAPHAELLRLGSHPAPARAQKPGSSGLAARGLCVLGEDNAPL
# Outline: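 HEK293 cells stably expressing human KISS1R were plated 18 h at 37 °C, loaded with calcium dye for 1 h at 37 °C, then given compound by pin tool. Fluorescence (Ex/Em 480/540) was read kinetically for 3 min.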
# [4] = G protein-coupled receptor (GPCR) small molecule agonists, calcium flux assay: HEK293 wild type cell line counter screen (AID 1920065)
# Outline: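 Cells were plated and cultured 18 h at 37 C/5% CO2, then loaded with calcium dye for 1 h at 37 C. Compounds in DMSO were pin-transferred in agonist mode, and fluorescence (Ex/Em 480/540) was read kinetically for 3 min at 1 s intervals.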
# [5] = p53 small molecule agonists, cell-based qHTS assay with human liver microsomes (AID 1963577);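 note: p53 response element beta-lactamase reporter cells with liver microsomes plus NADPH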
# Outline: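 HLM-supplemented p53RE-bla reporter assay: 16 h compound exposure at 37 C, microsomes and NADPH each 0.5 mg/mL final, read by fluorescence intensity.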
# [6] = p53 small molecule agonists, cell-based qHTS assay with rat liver microsomes (AID 1963578)
# Outline: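 Quantitative HTS of the Tox21 10K library: p53RE-bla cells, rat liver microsomes plus NADPH at 0.5 mg/mL final each, 16 h at 37 C, beta-lactamase fluorescence detection.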
# [7] = p53 small molecule agonists, cell-based qHTS assay with human liver microsomes: qHTS cell viability counter screen (AID 1963579); note: nearly all actives have a fitted effect of over 45% in size; note: potency is the fitted concentration of half-maximal effect
# Outline: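 Viability of p53RE-bla cells is measured as CellTiter-Glo luminescence following a 16 h, 37 C incubation with compound, liver microsomes from human donors and NADPH.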
# [8] = p53 small molecule agonists, cell-based qHTS assay: qHTS cell viability counter screen (AID 1963581); note: nearly all actives have a fitted effect of over 45% in size; note: potency is the fitted concentration of half-maximal effect
# Outline: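 p53RE-bla HCT-116 cells were exposed to compounds for 16 h at 37 C; after the beta-lactamase FRET read in the same wells, CellTiter-Glo was added and luminescence (intracellular ATP) read after 30 min at room temperature.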
# [9] = p53 small molecule agonists, cell-based qHTS assay (AID 1963582; active = well fitted activation curve with a large enough effect in the signal ratio in the repeat runs, not every such curve was filed as active; the % refers to the signal ratio)
# Outline: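 p53RE-bla beta-lactamase reporter cells rested 5 h at 37 C/5% CO2, then received compounds in DMSO by pin transfer and were incubated 16 h at 37 C. LiveBLAzer B/G FRET substrate was loaded for 2 h at room temperature before fluorescence reading.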
# [10] = molecular target: 5-hydroxytryptamine receptor 2A (Homo sapiens) (UniProt P28223); assay: 5-hydroxytryptamine receptor 2A (HTR2A) small molecule antagonists, cell-based qHTS assay (AID 1963586); note: nearly all actives have a fitted effect of over 45% in size
# Sequence of 5-hydroxytryptamine receptor 2A (Homo sapiens) (P28223 whole entry, looked up): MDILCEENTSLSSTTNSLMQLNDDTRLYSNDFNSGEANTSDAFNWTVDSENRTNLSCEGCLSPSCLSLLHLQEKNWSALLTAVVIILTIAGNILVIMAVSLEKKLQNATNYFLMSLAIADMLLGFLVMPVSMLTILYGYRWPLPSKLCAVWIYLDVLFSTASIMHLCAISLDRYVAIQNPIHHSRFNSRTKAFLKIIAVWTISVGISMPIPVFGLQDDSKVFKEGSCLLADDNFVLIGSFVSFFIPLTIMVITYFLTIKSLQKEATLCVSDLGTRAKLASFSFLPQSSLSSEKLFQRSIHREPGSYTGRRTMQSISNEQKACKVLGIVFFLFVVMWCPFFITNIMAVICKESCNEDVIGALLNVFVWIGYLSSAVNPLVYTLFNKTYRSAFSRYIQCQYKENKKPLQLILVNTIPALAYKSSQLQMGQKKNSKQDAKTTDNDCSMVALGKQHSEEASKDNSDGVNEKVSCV
# Outline: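 Antagonist-mode intracellular calcium assay: DOI (4 nM) added after 5 min compound pre-incubation at room temperature to dye-loaded HTR2A-CHO cells. Fluorescence followed for 3 min, sampled every second.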
# [11] = molecular target: 5-hydroxytryptamine receptor 2A (Homo sapiens) (UniProt P28223); assay: 5-hydroxytryptamine receptor 2A (HTR2A) small molecule agonists, cell-based qHTS assay (AID 1963587); note: nearly all actives have a fitted effect of over 30% in size; note: potency is the fitted concentration of half-maximal effect
# Outline: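 Kinetic calcium-flux fluorescence (2 min, 1 sec intervals) after compound addition in agonist mode. HTR2A-CHO cells were cultured 18 h, then dye-loaded 1 h at 37 C.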
# [12] = molecular target: Muscarinic acetylcholine receptor M1 (Homo sapiens) (UniProt P11229); assay: Cholinergic receptor muscarinic 1 (CHRM1) small molecule antagonists, cell-based qHTS assay (AID 1963588); note: nearly all actives have a fitted effect of over 40% in size
# Sequence of Muscarinic acetylcholine receptor M1 (Homo sapiens) (P11229 whole entry, looked up): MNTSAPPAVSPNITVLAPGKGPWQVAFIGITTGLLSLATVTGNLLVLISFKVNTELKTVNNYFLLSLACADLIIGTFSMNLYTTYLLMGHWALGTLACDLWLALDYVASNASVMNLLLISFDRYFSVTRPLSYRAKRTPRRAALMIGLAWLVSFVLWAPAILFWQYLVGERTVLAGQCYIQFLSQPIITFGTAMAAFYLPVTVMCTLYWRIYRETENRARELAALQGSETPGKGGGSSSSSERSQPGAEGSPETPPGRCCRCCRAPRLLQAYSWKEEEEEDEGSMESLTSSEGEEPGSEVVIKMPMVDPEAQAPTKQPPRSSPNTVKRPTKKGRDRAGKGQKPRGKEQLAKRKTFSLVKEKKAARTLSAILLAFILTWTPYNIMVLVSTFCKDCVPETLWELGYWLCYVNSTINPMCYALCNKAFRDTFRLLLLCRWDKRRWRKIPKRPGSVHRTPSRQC
# Outline: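 CHRM1-CHO calcium-flux assay, antagonist mode. Cells were seeded 18 h, dye-loaded 1 h at 37 C and given compound for 5 min at RT, then acetylcholine was added at 50nM. FDSS fluorescence was read 3 min; 15 concentrations, three runs.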
# [13] = molecular target: Muscarinic acetylcholine receptor M1 (Homo sapiens) (UniProt P11229); assay: Cholinergic receptor muscarinic 1 (CHRM1) small molecule agonists, cell-based qHTS assay (AID 1963589); note: nearly all actives have a fitted effect of over 35% in size
# Outline: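 CHO cells stably expressing human CHRM1, seeded 18 h at 37 C/5% CO2, dye-loaded 1 h at 37 C, then given compound in agonist mode; intracellular calcium fluorescence read kinetically at 1 s intervals. Fifteen concentrations, three independent runs.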
# [14] = cAMP Responsive Elements (CRE) small molecule agonists, cell-based qHTS assay (AID 1963590)
# Outline: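 CRE-bla HEK 293T cells in DMEM with 10% dialyzed FBS, NEAA, pyruvate and 25 mM HEPES were plated 18 h at 37 C/5% CO2, then exposed to compounds in DMSO for 3 h before LiveBLAzer B/G FRET substrate addition.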
# [15] = molecular target: Beta-2 adrenergic receptor (Homo sapiens) (UniProt P07550); assay: Adrenergic beta2 receptor (ADRB2) small molecule antagonists, cell-based qHTS assay (AID 1963592); note: nearly all actives have a fitted effect of over 50% in size; note: potency is the fitted concentration of half-maximal effect
# Sequence of Beta-2 adrenergic receptor (Homo sapiens) (P07550 whole entry, looked up): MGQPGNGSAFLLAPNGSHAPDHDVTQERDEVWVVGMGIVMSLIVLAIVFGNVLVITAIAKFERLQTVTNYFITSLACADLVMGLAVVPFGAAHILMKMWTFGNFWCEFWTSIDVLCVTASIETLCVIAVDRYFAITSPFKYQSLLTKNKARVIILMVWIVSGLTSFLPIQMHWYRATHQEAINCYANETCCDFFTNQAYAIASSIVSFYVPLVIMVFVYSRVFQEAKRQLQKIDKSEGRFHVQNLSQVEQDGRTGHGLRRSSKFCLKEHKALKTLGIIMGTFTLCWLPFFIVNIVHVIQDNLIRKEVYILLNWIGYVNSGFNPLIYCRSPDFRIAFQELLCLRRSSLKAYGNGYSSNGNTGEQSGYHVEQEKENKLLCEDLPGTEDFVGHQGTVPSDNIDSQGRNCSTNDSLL
# Outline: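 Cells (CHO, stable ADRB2 overexpression) incubated 18-20hr at 37C; compounds added from DMSO; agonist mix (1nM isoproterenol, 100uM IBMX, 25uM Ro-20-1724) added; 0.5hr RT; d2-cAMP and anti-cAMP-cryptate added; 1hr RT; 665/615 nm read.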
# [16] = molecular target: Beta-2 adrenergic receptor (Homo sapiens) (UniProt P07550); assay: Adrenergic beta2 receptor (ADRB2) small molecule agonists, cell-based qHTS assay (AID 1963593);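 note: CHO cells stably overexpressing human ADRB2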
# Outline: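 CHO cells stably over-expressing ADRB2 were plated overnight at 37C, then dosed with compounds plus a stimulation mix containing 100uM IBMX and 25uM Ro-20-1724 for 0.5hr at room temperature. cAMP was measured by HTRF competition, 1hr.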
# [17] = molecular target: D(2) dopamine receptor (Homo sapiens) (UniProt P14416); assay: Dopamine D2 receptor (DRD2) small molecule agonists, cell-based qHTS assay (AID 1963594); note: nearly all actives have a fitted effect of over 35% in size
# Sequence of D(2) dopamine receptor (Homo sapiens) (P14416 whole entry, looked up): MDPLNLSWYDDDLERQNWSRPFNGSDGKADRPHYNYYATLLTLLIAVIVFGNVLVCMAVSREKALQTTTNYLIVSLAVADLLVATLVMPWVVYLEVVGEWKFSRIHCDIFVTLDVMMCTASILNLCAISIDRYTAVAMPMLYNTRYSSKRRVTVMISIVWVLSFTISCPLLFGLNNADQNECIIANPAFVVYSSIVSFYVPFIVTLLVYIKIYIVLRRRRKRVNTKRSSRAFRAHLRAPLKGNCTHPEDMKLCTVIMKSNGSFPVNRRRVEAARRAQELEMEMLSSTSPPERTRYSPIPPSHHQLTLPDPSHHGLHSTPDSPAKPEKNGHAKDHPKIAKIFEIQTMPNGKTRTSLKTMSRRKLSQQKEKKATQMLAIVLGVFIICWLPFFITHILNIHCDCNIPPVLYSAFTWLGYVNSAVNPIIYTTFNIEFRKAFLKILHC
# Outline: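 cAMP accumulation in DRD2-HEK293 cells measured by HTRF after 1 h detection; compounds added 10 min before NKH477 (200nM […]) forskolin-analogue stimulation, 30 min at room temperature, with Ro20-1724 present at 0.1 mM final.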
# [18] = molecular target: D(2) dopamine receptor (Homo sapiens) (UniProt P14416); assay: Dopamine D2 receptor (DRD2) small molecule antagonists, cell-based qHTS assay (AID 1963595; active = well fitted inhibition curve with a large enough effect in the signal ratio in the repeat runs, with a control signal flat; the % refers to the signal ratio)
# Outline: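 HTRF cAMP read-out at 665 and 620 nm emission (340 nm excitation). Antagonist mode: compounds were tested against 12 nM quinpirole in DRD2-HEK293 cells, with 200 nM NKH477 raising cAMP and 0.1 mM Ro20-1724 blocking its breakdown.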
# [19] = p53 small molecule agonists, cell-based qHTS assay with rat liver microsomes: qHTS cell viability counter screen (AID 1963580); note: nearly all actives have a fitted effect of over 45% in size; note: potency is the fitted concentration of half-maximal effect
# Outline: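 Intracellular ATP, by CellTiter-Glo luminescence, defines viability. HCT-116 p53RE-bla cells, 4,000 per well, were compound-treated in the presence of rat liver microsomes and NADPH for 16 h at 37 C.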
# [20] = cAMP Responsive Elements (CRE) small molecule antagonists, cell-based qHTS assay (AID 1963591; active = well fitted inhibition curve with a large enough effect in the signal ratio in the repeat runs, not every such curve was filed as active; the % refers to the signal ratio)
# Outline: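 CRE-bla HEK293T cells were plated 18 h at 37 °C/5% CO2, pinned with compound in DMSO, then stimulated with NKH477 at 0.25 uM final for 3 h. LiveBLAzer B/G FRET substrate was added and plates incubated 2 h at room temperature.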
Structure (SMILES),Potency [1],Potency [2],Potency [3],Potency [4],Potency [5],Potency [6],Potency [7],Potency [8],Potency [9],Potency [10],Potency [11],Potency [12],Potency [13],Potency [14],Potency [15],Potency [16],Potency [17],Potency [18],Potency [19],Potency [20]
CC(=O)NC(Cc1ccccc1)C(=O)O (stereo not drawn),inactive,inactive,inactive,inactive,inactive,inactive,inactive,inactive,inactive,inactive,inactive,inactive,inactive,inactive,inactive,inactive,inactive,inactive,,
CC(COCCO)OCCO (stereo not drawn),inactive,inactive,inactive,inactive,inactive,inactive,inactive,inactive,,inactive,inactive,inactive,inactive,inactive,inactive,,inactive,inactive,inactive,inactive
COc1ccccc1NC(=O)CC(C)=O,inactive,inactive,inactive,inactive,inactive,inactive,inactive,,inactive,inactive,inactive,inactive,inactive,inactive,inactive,,inactive,inactive,inactive,inactive
Cc1ccc(S(=O)(=O)O)c(C)c1,inactive,inactive,inactive,inactive,inactive,,inactive,inactive,inactive,inactive,inactive,inactive,inactive,inactive,inactive,inactive,inactive,inactive,inactive,inactive
CC(C)CCOCCC(C)C,inactive,inactive,inactive,inactive,inactive,inactive,inactive,inactive,inactive,inactive,inactive,inactive,inactive,inactive,inactive,inactive,inactive,inactive,,inactive
CC(C)(O)C(=O)O,inactive,inactive,inactive,inactive,inactive,inactive,inactive,,inactive,inactive,inactive,inactive,inactive,,inactive,inactive,inactive,inactive,inactive,inactive
OC1CCCCCCCCCCC1,inactive,inactive,inactive,inactive,inactive,inactive,inactive,,inactive,inactive,6.23 µM (active),inactive,inactive,inactive,inactive,,inactive,inactive,inactive,inactive
COc1ccc(CCN2CCC(Nc3nc4ccccc4n3Cc3ccc(F)cc3)CC2)cc1,11.1 µM (active) and 23.7 µM (active),inactive,inactive,inactive,inactive,inactive,14.8 µM (active) and inactive,13.2 µM (active),inactive,,,,,,55.7 µM (active) and inactive,,,,26.3 µM (active) and inactive,
CC(C)(C)CC(C)(C)c1ccc(O)c(-n2nc3ccccc3n2)c1,48.6 µM (active),inactive,inactive,inactive,inactive,inactive,inactive,inactive,inactive,inactive,inactive,,inactive,inactive,inactive,inactive,inactive,inactive,,inactive
CC(C)CC(C)(O)C#CC(C)(O)CC(C)C (stereo not drawn),inactive,inactive,inactive,inactive,inactive,inactive,inactive,,inactive,inactive,inactive,inactive,inactive,inactive,59.9 µM (active) and inactive,inactive,inactive,inactive,inactive,inactive
CC1CCC(C(C)(C)S)C(=O)C1 (stereo not drawn),inactive,inactive,inactive,inactive,,inactive,inactive,inactive,inactive,,inactive,inactive,inactive,inactive,,,inactive,inactive,inactive,inactive
CCCCCC/C(C=O)=C\c1ccccc1,inactive,inactive,inactive,inactive,,,inactive,inactive,,inactive,inactive,inactive,inactive,inactive,inactive,inactive,inactive,inactive,inactive,
N[C@H](Cc1c[nH]c2ccccc12)C(=O)O,inactive,inactive,inactive,inactive,,,inactive,inactive,,inactive,inactive and 19 µM (active),inactive,inactive,inactive,inactive,inactive,inactive,inactive,inactive,inactive
CN1CCCC1=O,inactive,inactive,inactive,inactive,inactive,inactive,inactive,inactive,,inactive,,,inactive,inactive,inactive,inactive,inactive,inactive,,inactive
CC12CCC(C1)C(C)(C)C2O (stereo not drawn),inactive,inactive,inactive,inactive,,inactive,inactive,inactive,inactive,inactive,inactive,inactive,inactive,inactive,inactive,inactive,,,inactive,inactive
